The record followed here is PubChem BioAssay (NCI).

Compounds without any hit were thinned out: in the full panel of roughly 83,000, 20% have a hit.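 Interpretation: 100, growth as untreated; towards 0, rising growth inhibition; 0, no net growth; 0 to -100, cell death. Compounds scoring below 10 were considered active.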 Values without a mark were called inactive. Activity calls are given as the source filed them.

The test relates to NCI-H522 lung. The experiment in a line: NCI-60 one-dose screen, 48 h (100 = growth as untreated, 0 = no growth, -100 = all killed). Conditions: 10 µM unless noted.
In the case of `O=C(C=P(c1ccccc1)(c1ccccc1)c1ccccc1)CCl`, the growth was -77.7% (active).

As to `CS(=O)(=O)Nc1cc(-c2cc3ncc(C#N)c(Nc4ccc(Oc5ccccc5)c(Cl)c4)c3s2)cnc1Cl`, the growth was 32.4%.

Consider `O=C(c1ccccc1)N(CCCCl)C(=O)N(CCCCl)C(=O)c1ccccc1`, for which the growth was 88.1%.

Consider `CCCCn1c(-c2ccc(F)cc2)nc2cc(OC)c(OC)cc2c1=O`, for which the growth was 93.7%.

On to `Oc1c(-c2cc(C(F)(F)F)[nH]n2)cc(Cl)c(OCc2ccc(Cl)cc2)c1-c1ccc(Cl)c(C(F)(F)F)c1`, for which the growth is -2.6% (active).

For `Cc1ccccc1N1C(c2ccccc2)=NNC12C=CC(=O)c1c(O)cccc12` (centres undefined), the growth is 54.6%.

Turning to `O=C(C(=O)c1cccnc1)c1cccnc1`, the growth was -0.192% (active).

For the compound `COc1c(B(O)O)cccc1-c1nc2ccc3[nH]ncc3c2c2c1CCCC2`, the growth was 15.1%.

As to `COC(=O)c1cc2oc(/C=N/NC(=O)c3cc4oc(-c5cccc(C(F)(F)F)c5)cc4[nH]3)cc2n1Cc1ccccc1`, the growth was 97.4%.

As for `Fc1ccc(-c2nnc(N3CCOCC3)c3ccccc23)cc1`, the growth is 101%.

As to `COc1cc(C)c2c(=O)c3c(oc2c1)C(=O)c1c(O)c(OC)cc(O)c1C3=O`, the growth was -48.3% (active).

As to `COc1ccc(C2=CC(c3ccc(OC)cc3Br)N3C=CSC3=N2)cc1` (centres undefined), the growth was 67.9%.

As for `CC1=C(C(=O)Nc2ccc(F)cc2)C(c2ccc(Cl)cc2)C2=C(CC(C)(C)CC2=O)N1` (centres undefined), the growth is 82.4%.

Turning to `Cc1ccc(NC(=O)c2nc(S(C)=O)oc2-c2ccc(F)cc2)cc1Nc1nccc(-c2cccnc2)n1` (centres undefined), the growth is 7.97% (active).
